In PubChem BioAssay AID760 (NMMLSC, 2007):
Out of some 190,000 compounds screened, about 360 (0.19%) were called active. Not shown: some 2% with an inconclusive outcome. This is one part of a sample in which actives are shown more often than they occur. Unmarked numbers belong to inactive results.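 How the source made its calls: active means GTP binding activity at least 20 points away from 100%, either lowered or raised; inconclusive means signal likely due to the compound's own green fluorescence; inactive means the rest.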

biological target: Ras-related protein Rab-2A (Canis lupus familiaris) (UniProt P61105); assay: modulators of GTP binding to Rab2A wildtype, primary screen, biochemical, dog, bead-based flow cytometry, multiplex (AID 760); settings: GST-Rab2 wt beads, Bodipy-GTP binding, at 10 µM;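 further: 0% = beads with excess unlabeled GTP and 100% = no-compound control corrected for plate trend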

SMILES	GTP binding activity
COCCN(CCOC)S(=O)(=O)c1ccc(C(=O)Nc2nc3c(s2)CCc2ccccc2-3)cc1	102%
CCO/C=C1\C(=O)N(c2ccc(OCC)cc2)C(=O)c2ccccc21	93%
CCN(CC)c1ccc(C(=O)c2cnc(/N=C/N(C)C)s2)cc1	95%
CC1(C)CN(c2ccc(-c3ccnc4ncnn34)cc2)C1=O	99%
CSCCNCc1cn(-c2ccc(F)cc2F)nc1-c1ccccc1C	100%
CC(=O)NC1C(OCc2ccccc2)OC(COC(C)=O)C(OC(C)=O)C1OC(C)=O (centres undefined)	100%
Cc1ccc(CN2CCC(N3CCC(C(=O)NCC4CCCO4)CC3)CC2)o1 (centres undefined)	97%
Cc1ccnc2nc(C(=O)OCC(=O)N(CC(C)C)CC(C)C)nn12	97%
O=C(NNC(=O)c1ccccc1[N+](=O)[O-])Nc1ccccc1C(F)(F)F	101%
COc1ccc(/C=C/C2=CC(C)(C)NC(=S)N2)c(OC)c1	96%
Cc1ccc(C(=O)NN(CCC#N)C2=NS(=O)(=O)c3ccccc32)cc1	95%
COC(=O)c1sc2[nH]c(=S)n(N)c(=O)c2c1C	100%
CNC(=S)N1CCC(NC(=O)C(Cc2ccc(F)cc2)NC(C)=O)CC1 (centres undefined)	99%
CC1(C)CC(=O)c2ccc(O)cc2O1	97%
O=C(O)/C=C/c1cn(-c2ccccc2)nc1-c1cccs1	93%
CCOC(=O)c1oc2c(CN3CCN(CCO)CC3)c(O)c(CC)cc2c(=O)c1-c1nc2ccccc2s1	99%
C/C=C/C=C/C(=O)OCC(=O)Nc1ccc(Cl)cc1	93%
CC(=O)Nc1ccc(OCCC[n+]2cccc(C(=O)[O-])c2)cc1	97%
CCN(C(=O)COC(=O)c1cc(S(=O)(=O)N2CCc3ccccc32)ccc1OC)C1CCS(=O)(=O)C1 (centres undefined)	96%
C/C(=N\NC(=O)OC(C)(C)C)c1ccc[nH]1	98%
COc1ccc(C2CC(c3cccs3)Nc3nnnn32)cc1 (centres undefined)	98%
O=C(OCC1O[C@@H](OC(=O)c2cc(O)c(O)c(O)c2)[C@@H](OC(=O)c2cc(O)c(O)c(O)c2)[C@@H](OC(=O)c2cc(O)c(O)c(O)c2)[C@@H]1OC(=O)c1cc(O)c(O)c(O)c1)c1cc(O)c(O)c(O)c1 (some centres undefined)	79% (active)
CCN(CC(=O)NC(=O)NCc1ccccc1)Cc1nc2ccccc2c(=O)[nH]1	101%
COc1ccc(/C=N/NC(=O)c2ccncc2)cc1CN1CCCc2ccccc21	95%
NS(=O)(=O)c1ccc(NC(=O)COC(=O)c2ccco2)cc1	97%

SMILES	GTP binding activity
Cc1cc(NC(=O)CSc2nc3c(cc2C#N)CCCCC3)no1	94%
O=C(Nc1ccc2oc(-c3ccccc3F)nc2c1)c1ccco1	96%
Cc1cc(=O)oc2c1c(C)nn2-c1ccc(Cl)cc1	100%
O=C(Nc1cccnc1)c1ccc(Cl)cc1[N+](=O)[O-]	103%
COc1ccc(C(=O)CSc2nnnn2C)c(OC)c1	98%
COc1ccc(S(=O)(=O)N2CCOCC2)cc1NC(=O)CSc1ncnc2ccccc12	93%
COC(=O)c1ccc(NC(=S)NN2CCOCC2)cc1	99%
S=C(Nc1ccc(Br)cc1Cl)NC1CCN(Cc2ccccc2)CC1	100%
C=CCN(CC=C)S(=O)(=O)c1ccc(C(=O)Nc2sc3c(c2C(N)=O)CCCCC3)cc1	101%
COc1cccc2c1OCC(CN1CCN(C3CCCCC3)C(CCO)C1)=C2 (centres undefined)	100%
C/C(=N\Nc1ncc(Cl)cc1Cl)c1cccs1	98%
O=C(CSc1ccc([N+](=O)[O-])cn1)Nc1ccc(N2CCOCC2)c(Cl)c1	96%
Cc1noc(C)c1S(=O)(=O)Nc1ccc(C(=O)N2CCN(c3ccc(F)cc3)CC2)cc1	96%
Cc1cccc(CN2CCN(Cc3cnn(-c4ccccc4F)c3)CC2CCO)n1 (centres undefined)	99%
CCC1(CC)NC(=O)N(Cc2nc3ccccc3s2)C1=O	98%
CCN(c1ccccc1)S(=O)(=O)c1ccc2[nH]c(=O)[nH]c2c1	99%
COc1ccc(CC(=O)N[C@@H](CCSC)c2nc3ccccc3[nH]2)cc1	99%
CCOC(=O)c1sc(NC(=O)CSc2n[nH]c(CC)n2)nc1C	97%
CCOc1ccc(N2C(=O)CN(c3cccc4ccccc34)C2=S)cc1	99%
COc1ncnc2sc3c(c12)CCCC3	102%
CCCC(c1nnnn1C(C)(C)C)N1CCN(Cc2ccccc2)CC1 (centres undefined)	98%
CCCn1c(N)c(C(=O)CSc2nc3ccccc3c(=O)n2-c2ccc(OC)cc2)c(=O)[nH]c1=O	92%
COC(=O)c1ccc(CN2CCN(CCCc3ccccc3)C(CCO)C2)cc1 (centres undefined)	97%
COc1ccc(N(CC(=O)NC2CCCC2)C(=O)CS(=O)CC(=O)Nc2ccc3c(c2)OCO3)cc1 (centres undefined)	95%
CCCC(=O)OCC(=O)Nc1cc(Cl)ccc1[N+](=O)[O-]	92%

SMILES	GTP binding activity
O=C(CCC(=O)N1CCCC1)Nc1ccc([N+](=O)[O-])cc1	101%
O=C(CC1SC(=Nc2ccccc2F)N(CCN2CCOCC2)C1=O)Nc1ccc(F)cc1F (centres undefined)	97%
Cc1ccc(CSc2nc3[nH]ncc3c(=O)[nH]2)cc1	79% (active)
CC1CCCCC1NC(=O)CO/N=C/c1ccc(OC(F)F)cc1 (centres undefined)	97%
O=C(CCN1C(=O)c2ccccc2C1=O)NCCCn1ccnc1	101%
CC(C)NC(=O)/C(C#N)=C\c1ccc(N(C)C)c(Br)c1	94%
Cc1ccnc(NC(=O)CCCOc2ccccc2)c1	97%
COc1ccc2oc(=O)c(C(=O)N3CCCC3)cc2c1	98%
O=C1NC2(CCCCCC2)C(=O)N1CCS(=O)(=O)Oc1ccccc1	96%
CCc1ccccc1NC(=O)CSc1nnc(-c2ccncc2)o1	99%
Cn1nnnc1SCC(=O)Nc1nc2ccccc2s1	97%
Cc1ccc(C(=O)CS(C)(=O)=O)cc1	104%
COC(=O)c1ccc(/C=N/N2C(C)CCCC2C)cc1 (centres undefined)	100%
CCOC(=O)C1(Cc2ccccc2C(F)(F)F)CCN(C(=O)c2cc(C)n(C)n2)CC1	98%
CCOC(=O)c1nc(Nc2ccc(C(=O)OC)cc2)c2ccccc2n1	77% (active)
CCOC(=O)C1=C(CN2CCCCCC2)NC(=O)NC1c1cccc([N+](=O)[O-])c1 (centres undefined)	97%
CN(C)CCOCCOc1ccc(Cl)c2ccccc12	106%
O=C(O)/C=C/c1cn(Cc2ccccc2)nc1-c1cccs1	127% [activator] (active)
O=C(NCC1CCCO1)C1CCN(C2CCN(C(=O)C3CCCCC3)CC2)CC1 (centres undefined)	98%
Cc1cc(C)n(-c2ccc3nncn3n2)n1	102%
O=C(Nc1nnc(C2CC2)s1)C1=NN(C2CCS(=O)(=O)C2)C(=O)CC1 (centres undefined)	96%
Cc1ccc(NC(=O)c2ccc(S(=O)(=O)NCC3CCCO3)cc2)cc1C (centres undefined)	97%
Cc1ccc(NC(=O)c2ccccn2)cc1S(=O)(=O)N1CCOCC1	99%
CCOc1ccccc1N1CCN(C(=O)COc2ccc3c(C)cc(=O)oc3c2)CC1	98%
Cc1ccc(CNC(=O)CCNS(=O)(=O)c2ccc(Br)s2)cc1	99%

SMILES	GTP binding activity
O=C(Cc1csc(Nc2nc(=S)[nH]c3ccccc23)n1)NCCCN1CCN(c2cccc(Cl)c2)CC1	78% (active)
Cc1cc(C(=O)N/N=C/c2ccccc2[N+](=O)[O-])c(C)o1	95%
CCOC(=O)CN/C=C(\C#N)c1ccc(F)cc1	102%
O=C(COc1cccc2ccccc12)Nc1cc(S(=O)(=O)N2CCOCC2)ccc1N1CCOCC1	98%
Cc1nn(CC(=O)Nc2ccc(C#N)cc2)c(C)c1[N+](=O)[O-]	99%
CC(=O)Nc1ccc(S(=O)(=O)Nc2nccc(/C=C/c3ccccc3F)n2)cc1	99%
Cc1ccc(NC(=S)NC(=O)c2ccc(-c3ccccc3)cc2)c(C)c1	97%
Cc1ccc(N(C(=O)Cc2cccs2)C2C=CS(=O)(=O)C2)cc1Cl (centres undefined)	100%
N#C/C(C(=S)Nc1ccccc1)=C1/NN=C(N2CCOCC2)N1c1ccccc1	90%
CN1C(=O)/C(=C\c2ccc(-c3ccccc3)o2)SC1=S	88%
CC(NC(=O)C(=O)N/N=C/c1ccc(Cl)cc1)c1ccccc1 (centres undefined)	98%
Cn1cc(-c2ccccc2)cc(C#N)c1=O	98%
N#C/C(=C\c1ccc(-c2cccc([N+](=O)[O-])c2)o1)C(=O)NCCN1CCOCC1	92%
COc1cc(OC)c(C(=O)N2CCCC2)cc1OC	98%
COc1ccc(/C=N/NC(=O)C(C)N(c2ccc(OC)cc2)S(C)(=O)=O)cc1 (centres undefined)	96%
COC(=O)C1=C(C)NC(=O)/C1=C/c1ccc(CNS(=O)(=O)c2ccc(C)cc2)o1	100%
CN(C)c1nc(-c2cccnc2)nc(-c2ccc(Cl)cc2)c1C#N	98%
COCCNc1nc2nonc2nc1N(C)Cc1ccc(C)cc1	95%
Clc1ccc(CN2CCN(/N=C/c3cccnc3)CC2)cc1	101%
COc1ccc(S(=O)(=O)N(C)C)cc1NC(=O)CSc1ncccn1	97%
COc1ccc(N2CCN(C(=O)CNS(=O)(=O)c3ccc(C)c(C)c3)CC2)cc1	96%
Cn1nc(-c2ccccc2)c(CO)c1Sc1ccccc1	93%
Cc1c(Br)ccc(NC(=O)COc2ccccc2C(N)=O)c1C	102%
Cc1nnsc1C(=O)Nc1cccc(Cl)c1C	95%
